NIH3T3 tox = cytotoxic compounds in NIH 3T3 cells | NIH 3T3 viability, CellTiter-Glo ATP luminescence, 48-72 h | Potency, µM (highest dose often 96.7 µM), inactives show top-dose activity change, negative = cytotoxicity, actives largely listed as inhibitors | hit rate 4.3% among 94,000 | AID 1345082; further: on the % scale 0 is the no-effect control and ±100 the full control effect; nearly all actives have a fitted effect of over 55% in size
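Viability of NIH 3T3 cells after 48 or 72 hr compound treatment at 37 °C was assessed by CellTiter-Glo, with luminescence imaged following a 10 min room-temperature step.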
FLuc inh-1 = inhibitors of firefly (Photinus pyralis) luciferase | purified P. pyralis luciferase, luminescence, biochemical | hit rate 2.5% among 76,000 | Potency, µM (top dose mostly 115 µM), most hits filed as inhibitors | P08659; further: on the % scale 0 is the no-effect control and ±100 the full control effect; nearly all actives have a fitted effect of over 65% in size
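FLuc 10nM, D-luciferin 10uM, ATP 10uM, Mg acetate 10mM, Tris acetate pH 7.5, Tween/BSA; cpd qHTS; enzyme added last; CCD luminescence.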
HEK293 tox = cytotoxic compounds in HEK 293 cells. HEK 293 viability, ATP luminescence (CellTiter-Glo), 48-72 h. Potency, µM (doses to about 115 µM), for the others: at the highest dose activity change, negative = cytotoxicity, usual class: inhibitors. hit rate 6.6% among 94,000; further: on the % scale 0 is the no-effect control and ±100 the full control effect; nearly all actives have a fitted effect of over 60% in size
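Luminescence from cellular ATP, measured with CellTiter-Glo, indicates HEK 293 viability. Cells plated at 250 cells/well are treated with compound for 48 or 72 hr at 37 degree Celsius before reagent addition.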
GPT2 inh = inhibitors of human GPT2 alanine aminotransferase; Q8TD30; Recombinant GPT2, coupled pyruvate oxidase/HRP Amplex Red fluorescence; Potency, µM (highest dose often 57.7 µM), inactives show at the highest dose activity change, negative = inhibition, hits mostly inhibitors; hit rate 0.25% among 100,000; further: on the % scale 0 is the no-effect control and ±100 the full control effect; nearly all actives have a fitted effect of over 60% in size
Target sequence (Q8TD30 whole entry, looked up): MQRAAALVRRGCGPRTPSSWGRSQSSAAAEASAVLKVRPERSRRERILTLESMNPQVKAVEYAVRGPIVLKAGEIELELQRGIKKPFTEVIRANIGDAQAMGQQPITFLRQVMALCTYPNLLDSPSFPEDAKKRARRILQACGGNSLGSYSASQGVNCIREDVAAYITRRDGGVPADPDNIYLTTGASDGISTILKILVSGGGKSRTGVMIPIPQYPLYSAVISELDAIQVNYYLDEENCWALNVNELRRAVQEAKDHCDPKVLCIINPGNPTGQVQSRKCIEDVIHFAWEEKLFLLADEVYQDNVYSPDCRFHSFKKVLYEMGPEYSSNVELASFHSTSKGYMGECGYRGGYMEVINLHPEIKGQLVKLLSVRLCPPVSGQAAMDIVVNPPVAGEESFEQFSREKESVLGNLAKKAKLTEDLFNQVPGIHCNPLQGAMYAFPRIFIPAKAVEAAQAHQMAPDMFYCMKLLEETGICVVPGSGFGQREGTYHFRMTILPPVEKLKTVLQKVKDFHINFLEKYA
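Recombinant GPT2 (10ng/uL) with 250uM a-KG and 2mM L-alanine, 30 min at room temperature, in HEPES pH 7.5 buffer. Pyruvate detected by pyruvate oxidase/HRP/Amplex Red fluorescence after 30 min in the dark; AOA (50uM) as positive control.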
NPR1 antag = human Npr1 receptor antagonism; hit rate 1.6% among 76,000; Potency, µM (top dose mostly 46.3 µM), without a hit: at the highest dose activity change, negative = inhibition, actives largely listed as inhibitors; AID 1347048; P16066; HEK293 hNpr1 GloSensor cGMP, ANP-stimulated luminescence; calls by dose curve; further: on the % scale 0 is the no-effect control and ±100 the full control effect; nearly all actives have a fitted effect of over 60% in size
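Compound pre-incubated 30 min at room temperature on GloSensor-loaded HEK293 cells stably carrying hNpr1 and the pGS-40F cGMP biosensor. Stimulation uses hNppA at 0.1 nM final; luminescence is taken at baseline and 20 min post-agonist.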
FLuc SDR -ATP = binders stabilizing firefly luciferase, without ATP | Potency, µM (highest dose often 32.7 µM), for inactives: at the top dose activation (signal gain), actives largely listed as activators | AID 1963318 | Purified FLuc-C-HiBiT, Nano-Glo HiBiT luminescence, no ATP | hit rate 7.8% among 1,300 | shares compounds with FLuc inh-1; further: nearly all actives have a fitted effect of over 55% in size
FLuc SDR ATP = firefly luciferase binding stabilization, ATP added | shares compounds with FLuc inh-1 | Potency, µM (top dose mostly 32.7 µM), for the others: at the top dose activation (gain of signal), hits mostly activators | purified FLuc-C-HiBiT + ATP, HiBiT complementation luminescence | hit rate 8.7% among 1,300;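 further: signal reports ligand binding via conformational change of the enzyme rather than luciferase catalysis; % of control where 0% means no effect; nearly all actives have a fitted effect of over 55% in size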
FLuc inh-2 = firefly luciferase enzyme inhibition; shares compounds with FLuc inh-1; hit rate 42% among 1,300; Potency, µM (top dose mostly 32.7 µM), inactives show at the top dose activity change, negative = inhibition, actives largely listed as inhibitors; purified FLuc-C-HiBiT enzyme, luciferin luminescence; further: on the % scale 0 is the no-effect control and ±100 the full control effect; nearly all actives have a fitted effect of over 70% in size
Numbers without * were called inactive; i = inactive; ? = inconclusive; . = no result given; [ ] = dose if it differs, or a comment. Rows were chosen to be rich in hits. Some 10% of all compounds tested hit in one or more screens of this group. Unless noted, the call rests on the fitted dose curve; in most records, active means well fitted curve in the direction sought with a large enough effect; inconclusive means small, poorly fitted or top-dose-only effect, or another doubt; inactive means no such curve, though single readings can be large; an effect the other way counts as inactive or inconclusive. Potency means the concentration at half of the fitted maximal effect.

SMILES	NIH3T3 tox	FLuc inh-1	HEK293 tox	GPT2 inh	NPR1 antag	FLuc SDR -ATP	FLuc SDR ATP	FLuc inh-2
c1cc2c(cc1-c1noc(-c3nc(-c4ccc5c(c4)OCO5)no3)n1)OCO2	i	i	12.9%	i	-9.2%	.	.	.
CN1CC(=O)N(C2CCCC2)Cc2c1ncnc2N1CCOCC1	-4.8%[138 µM]	i	2.7%[172 µM]	0.1%[88.5 µM]	0.3%[70.6 µM]	11.8%[49.3 µM]	8.3%[49.3 µM]	2.4%[49.3 µM]
Cc1cc(-c2nccc3c(=O)cc(N(C)C)oc23)ccn1	?	i	-6.0%[230 µM]	?	1.0%[70.6 µM]	.	.	.
CSc1ccc(-c2cccc(CN3CCC(NC(=O)c4ccccc4C)CC3)c2)cc1	-22.6%	.	-35.4%	.	.	.	.	.
CCc1ccc(CNC(=O)C2CCCN(c3nn4cc(-c5ccc(F)cc5)nc4s3)C2)cc1 (stereo not given)	.	.	.	.	.	12.1%	15.2%	-19.7%
O=C(NCCCc1ccccc1)C1CN(c2ccccc2)C(=O)N1 (stereo not given)	3.4%[138 µM]	i	i	-3.0%[88.5 µM]	11.1%[70.6 µM]	.	.	.
COc1cc(O)c2c(c1Cl)CC(C)OC2=O (stereo not given)	.	.	.	i	.	.	.	.
O=C(NCCc1noc(-c2ccccc2)n1)c1ccccc1	-27.0%	i	?	-15.2%	-15.1%	.	.	.
CC(C)N1CC(C(=O)N2CCN(c3ncccn3)CC2)NC1=O (stereo not given)	-13.9%[138 µM]	.	-2.1%[172 µM]	i	.	.	.	.
COCCOCC(=O)N1CCC(N2C(=O)C3(CCCC3)C2c2ccccc2)CC1 (stereo not given)	-25.8%	.	?	-1.9%	.	.	.	.
COc1ccc(-c2cc(C[C@@H]3CC[C@H](O)[C@@H](CNCc4cccc(OC)c4)O3)no2)cc1	?	?	?	-2.1%	?	.	.	.
CC(=O)Nc1ccccc1-c1c(C)nn2c1N(CCC(C)C)CCC2	?	i	?	-24.6%[88.5 µM]	-26.7%[70.6 µM]	.	.	.
O=C(O)c1cccc(-c2noc(-c3cccc(Cl)c3)n2)c1	.	.	.	.	.	12.4µM*	0.0221µM*	0.007µM*
CN1c2cc(C(=O)Nc3ccc4c(c3)OCCO4)ccc2C(=O)N2CCCCC21 (stereo not given)	?	7.94µM*	?	3.4%	-22.3%	?	?	9.89µM*
COc1ccccc1NC(=O)Cn1c(C)ccc(NC(=O)Nc2ccc(C)cc2)c1=O	22.4µM*	0.631µM*	?	i	?	?	?	0.7µM*
CN(Cc1ccccc1)C(=O)[C@H]1C[C@@H](O)[C@H](O)[C@@H]2N=C(Nc3ccc(-n4cccn4)cc3)S[C@@H]21	-27.3%	12.6µM*	?	-1.7%	6.0%	9.2%	?	?
CN(C)c1ccc(-c2noc([C@@H]3CCCN3Cc3cnc4ccccc4c3)n2)cn1	?	14.1µM*	?	?	14.1µM*	14.5%[49.3 µM]	10.7%[49.3 µM]	-1.7%[49.3 µM]
CCCNc1cc(N2CCC(CCC(=O)O)CC2)ncn1	2.2%	39.8µM*	4.4%	i	3.4%	15.2%	9.89µM*	7.85µM*
O=C1c2cnc(-c3ccccc3)nc2OCCN1CC1CC1	.	.	.	.	.	?	?	16.1µM*
CNc1ncccc1C(=O)N1CC[C@@H](c2ccc3c(c2)OCO3)[C@H](O)C1	i	i	i	-11.8%	-2.7%	.	.	.
CCCN1CCN(C(=O)c2ccc(-c3ccc(N4CCCCC4)nc3)cc2)CC1	?	?	?	i	-15.2%	.	.	.
Cc1c(C(=O)NCc2cccc(Br)c2)oc2ccc3c(c12)C(=O)CC(C)(C)O3	.	.	.	.	.	16.9%	10.4%	?
COc1ccc(CN2CCOC[C@H](OCC(=O)N(C)C)C2)cc1	i	i	i	i	-0.2%[70.6 µM]	18.0%[49.3 µM]	9.6%[49.3 µM]	-1.3%[49.3 µM]
CCOC(=O)N1CCc2c(sc(NCc3cccs3)c2C(=O)Nc2ccc(OC)cc2OC)C1	.	.	.	.	.	5.7%	?	3.13µM*
COCCOCC(=O)N1CC(Oc2ccccc2-c2nc(C3CC3)no2)C1	i	i	4.2%	-9.0%	0.8%	.	.	.
SMILES	NIH3T3 tox	FLuc inh-1	HEK293 tox	GPT2 inh	NPR1 antag	FLuc SDR -ATP	FLuc SDR ATP	FLuc inh-2
Cc1noc(-c2ccc(C(C)(C)C)cc2)c1C(=O)NCc1cc(F)cc(F)c1	-23.4%	i	?	4.7%	2.3%	.	.	.
O=C(Nc1cc(F)cc(F)c1)Nc1cccc(-c2ccc(N3CCOCC3)nn2)c1	?	1.26µM*	31.6µM*	-7.8%	10µM*	?	?	3.13µM*
Cc1ccc(C2Cn3nnc(C(=O)N4CCC(C(=O)NCCc5cccs5)CC4)c3CO2)cc1 (stereo not given)	-9.5%	10µM*	0.8%	i	-1.1%	11.6%	?	?
Clc1ccccc1Cc1cn2cc(-c3ccccc3)nc2s1	.	.	.	.	.	?	?	0.442µM*
C#CCNC(=O)[C@@H]1Cc2cn(Cc3cc(C)on3)c3cccc(c23)[C@H](CC(C)C)N1	?	i	?	i	7.8%[70.6 µM]	.	.	.
COc1cccc(-c2nc(-c3cccc(C(=O)O)c3)no2)c1	.	.	.	.	.	12.4µM*	0.007µM*	0.0039µM*
Cc1ccc(-c2nc(C(=O)N3CCN(c4ccc(Cl)cc4)CC3)no2)cc1	-11.0%	?	-0.5%	i	?	.	.	.
CC(O)CN1CC2(CCC1=O)CCN(C(=O)c1ccnn1C)CC2 (stereo not given)	-11.0%	i	-17.6%	-11.6%	14.2%	.	.	.
c1ccc(-c2noc(-c3cncnc3NCc3cccs3)n2)cc1	i	i	i	i	-1.4%	.	.	.
COc1ccccc1-c1cn2c(n1)CO[C@@H](CNC(=O)c1ccc(F)cc1)C2	?	i	?	i	1.9%[70.6 µM]	.	.	.
O=C(O)CCC1CCN(c2cc(NC3CC3)ncn2)CC1	-11.9%	5.01µM*	5.3%	i	-0.4%	15.6%	3.94µM*	3.13µM*
C[S+](=O)([O-])N1CCN(Cc2ccccc2-c2cccnc2)CC1	-32.3%[138 µM]	.	?	-17.3%[88.5 µM]	.	.	.	.
COCCn1c(CO)nnc1C1CC(NC(=O)c2ccoc2C)C1 (stereo not given)	-13.2%	i	-8.1%	-41.1%	-7.8%	.	.	.
CC1CCN(C(=O)c2cc3c(s2)CCC(C(=O)O)C3)CC1 (stereo not given)	-29.7%	12.6µM*	-9.0%	-7.4%	0.2%	10.1%	18.6%	?
O=C(O)c1cccc(-c2noc(-c3cccc([N+](=O)[O-])c3)n2)c1	.	.	.	.	.	11.1µM*	0.0079µM*	0.007µM*
CCN(CC)Cc1ccc2c(c1)CNCCO2	-9.6%	i	0.0%	i	0.5%	.	.	.

Bioassay records: PubChem BioAssay, National Center for Advancing Translational Sciences (NCATS)
